Among the data in the OligoGym collection are sensor-assay potency score (higher = more potent) values, retold here.
Also: reference of the scale not given here.

One experiment deals with HIP1R. The experiment in a line: pooled miR-30 sensor sort-seq; sequence = guide strand. The settings on record: shRNA.
TTGAGCTGTCGGAAAACTGATT showed a sensor-assay potency score (higher = more potent) of -1.02.
Same read-out and setting: with ATGTTGTTGACATCGGTCCCAG the figure was -0.946; with TTGGTGGTTACACTTCGGGGGG, -1.01.
Same read-out and setting: with TTGATGGCTTTGCTGATGCTGA the figure was -1.07.
Turning to TAATCAAACATCTCCACAGTGA, the sensor-assay potency score (higher = more potent) is -0.629.

In the next experiment the target is HIST1H2BM. The experiment is described as above. The note with it: shRNA.
Take TTTGCGCTTCTTTCCATCCTTC: the sensor-assay potency score (higher = more potent) is -0.136.
Still for that read-out and setting: with TTCCATCCTTCTTCTGAGCCTT the figure was -0.589; with TAGCCTTGGAAGAGATGCCGGT, -0.26; with TTGTACACATACACAGAGTAGC, -0.844.
On the same count and under the same terms, with TACACATACACAGAGTAGCTCT the figure was -0.419; with ATACACAGAGTAGCTCTCCTTG, -0.936.
The same measure, in the same setting: with TACACAGAGTAGCTCTCCTTGC the figure was -0.828.
In turn, TTGTTAATGGCCTTCTTGGAGC registered a sensor-assay potency score (higher = more potent) of -1.15.
Still for that read-out and setting: with TTCTTTCCATCCTTCTTCTGAG the figure was -0.665; with TCCATCCTTCTTCTGAGCCTTG, -1.16.
In the case of TTAATGGCCTTCTTGGAGCCTT, the sensor-assay potency score (higher = more potent) was -0.535.
On to TAGCAGTAGGCGCACGGCCGTC, for which the sensor-assay potency score (higher = more potent) was -1.42.

A further experiment deals with HIST1H2BN. Described as above. The settings on record: shRNA.
Sequence TCACTGCCTTCTTGGAGCCTTT came in with a sensor-assay potency score (higher = more potent) of -1.34.
On the same count and under the same terms, with TTGTACACGTACACGGAGTAGC the figure was -0.485.
On the same count and under the same terms, for TTCTGGGCCTTTGTCACTGCCT the value was -1.05; for TACACGTACACGGAGTAGCTCT, -0.756.
Same read-out and setting: with TTGCCGTCCTTCTTCTGGGCCT the figure was -0.777; with TTTGTCACTGCCTTCTTGGAGC, -0.47; with TTGGACGAGATACCGGTGTCGG, -1.16.
TGGCCTTGGACGAGATACCGGT displayed a sensor-assay potency score (higher = more potent) of -1.2.
The same measure, in the same setting: for TTCTTGGAGCCTTTCTTCGGGG the value was -0.852; for TTGGAGCCTTTCTTCGGGGCAG, -0.909; for TCGAAGATGTCATTGACGAAGG, -1.38.
Consider TCTTCTGGGCCTTTGTCACTGC, for which the sensor-assay potency score (higher = more potent) is -0.0714.
The same measure, in the same setting: with TTCTTCTGGGCCTTTGTCACTG the figure was -0.654.

A further experiment concerns the target HIST1H4A. The description is as above. The note with it: shRNA.
The sequence ATGTTGTCACGCAACACCTTGC came in with a sensor-assay potency score (higher = more potent) of -1.02.
Same read-out and setting: for TGACTGTCTTGCGCTTGGCGTG the value was -1.68; for TAGACCACGTCCATGGCAGTGA, -0.363.
TAGATCAGACCAGAGATCCGCT returned a sensor-assay potency score (higher = more potent) of 0.162.
The same measure, in the same setting: with TTGTCACGCAACACCTTGCGGT the figure was -0.404; with AAAAACACCTTGAGCACCCCGC, 0.101; with TCACGCAACACCTTGCGGTGGC, 0.266.
ATAGGTGACAGCGTCACGGATC: the sensor-assay potency score (higher = more potent) is -0.773.
As for TCTCCTCGTAGATCAGACCAGA, the sensor-assay potency score (higher = more potent) was -0.957.
The same measure, in the same setting: for TATAGGTGACAGCGTCACGGAT the value was -1.01.
